Some test systems named below: T-47D breast; BT-549 breast; MDA-MB-435 melanoma; SW-620 colon; MCF7 breast; HCT-116 colon; HCC-2998 colon; KM12 colon.
Experiment in all cases: NCI-60 one-dose screen, 48 h (100 = growth as untreated, 0 = no growth, -100 = all killed)

Values joined by “and” are separate entries in the source; they are usually repeats but may differ in a detail not shown here. Equal values may be shown once. About 83,000 compounds went through this panel and 20% of them were active in at least one assay; those are over-represented in the sample as a whole.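 Percent growth is the endpoint: 0 to 100 indicates growth inhibition (40 means 60% inhibition), 0 means no net growth, and negative values indicate cell death.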 Active and inactive are the calls of the source. The calls were made as follows: active = growth percent below 10; inactive = the rest.

Among the data in PubChem BioAssay (NCI) are growth values, retold here.

As for `O=C1NC(=O)C2(CCc3ccccc32)N1` (stereo not given), the growth was 92.8% (inactive) and 94.4% (inactive) with T-47D breast (10 µM unless noted); 115% (inactive) and 98.1% (inactive) in the test with BT-549 breast (10 µM unless noted); 107% (inactive) and 129% (inactive) in the test with MDA-MB-435 melanoma (10 µM unless noted); 117% (inactive) in the test on SW-620 colon (10 µM unless noted); 92.9% (inactive) and 110% (inactive) in the test with MCF7 breast (10 µM unless noted); 113% (inactive) and 96.3% (inactive) in the test on HCT-116 colon (10 µM unless noted). Further, the growth is 103% (inactive) with HCC-2998 colon (10 µM unless noted); 100% (inactive) and 109% (inactive) with KM12 colon (10 µM unless noted).
On to `COc1cc(C(=O)c2ccc3c(c2)OCO3)cc(OC)c1OC`, for which the growth in the test with T-47D breast (10 µM unless noted) was 34.4% (inactive) and 32.8% (inactive); in the test with BT-549 breast (10 µM unless noted) it was 45.5% (inactive) and 30.3% (inactive); with MDA-MB-435 melanoma (10 µM unless noted), -19.5% (active) and -21.3% (active); with SW-620 colon (10 µM unless noted) it was 16.1% (inactive) and 9.92% (active); with MCF7 breast (10 µM unless noted), 23.2% (inactive) and 14.8% (inactive); in the test on HCT-116 colon (10 µM unless noted), 27.2% (inactive) and 24.5% (inactive). The growth with HCC-2998 colon (10 µM unless noted) was 60.1% (inactive) and 54.8% (inactive); in the test with KM12 colon (10 µM unless noted), 24.7% (inactive) and 27.3% (inactive).
With `CNc1ccc2nc3ccc(=[N+](C)C)cc-3sc2c1`, the growth in the test on T-47D breast (10 µM unless noted) is -12.4% (active) and -16.3% (active); in the test with BT-549 breast (10 µM unless noted), 49.1% (inactive); in the test with MDA-MB-435 melanoma (10 µM unless noted), -63.5% (active) and -47% (active); with SW-620 colon (10 µM unless noted), 0.782% (active) and 2.58% (active); in the test with MCF7 breast (10 µM unless noted) it was -65.8% (active) and -27.2% (active); with HCT-116 colon (10 µM unless noted) it was -8.61% (active) and -49.3% (active). Further, the growth in the test with HCC-2998 colon (10 µM unless noted) was 31.5% (inactive) and 33.6% (inactive); with KM12 colon (10 µM unless noted), 18.2% (inactive) and 14.2% (inactive).
Consider `O=[N+]([O-])c1ccc2nc3c4ccccc4c4ccccc4c3nc2c1`, for which the growth with T-47D breast (10 µM unless noted) was 67.9% (inactive); in the test with BT-549 breast (10 µM unless noted) it was 86.9% (inactive); in the test with MDA-MB-435 melanoma (10 µM unless noted) it was 95% (inactive); in the test with SW-620 colon (10 µM unless noted), 63.4% (inactive); in the test on MCF7 breast (10 µM unless noted), 65% (inactive); in the test on HCT-116 colon (10 µM unless noted), 33.6% (inactive). For the same molecule, the growth was 89.8% (inactive) with HCC-2998 colon (10 µM unless noted) and 89.3% (inactive) in the test with KM12 colon (10 µM unless noted).
Take `Cc1nn(-c2ccccc2)nc1C(=O)Nc1ccccc1C(=O)NCC1CC1`: the growth in the test with T-47D breast (10 µM unless noted) is 76.8% (inactive) and 28.7% (inactive); with BT-549 breast (10 µM unless noted), 123% (inactive) and 84.8% (inactive); with MDA-MB-435 melanoma (10 µM unless noted), 102% (inactive) and 85.9% (inactive); with SW-620 colon (10 µM unless noted), 104% (inactive) and 68.7% (inactive); with MCF7 breast (10 µM unless noted) it was 81.1% (inactive) and 56.5% (inactive); in the test on HCT-116 colon (10 µM unless noted), 63.9% (inactive) and -13.4% (active). Also, the growth in the test with HCC-2998 colon (10 µM unless noted) was 102% (inactive) and 116% (inactive); in the test with KM12 colon (10 µM unless noted) it was 117% (inactive) and 93.9% (inactive).
Turning to `CC#C[C@]1(O)CC[C@H]2[C@@H]3CCC4=CC(=O)CCC4=C3[C@@H](c3ccc4c(c3)OCO4)C[C@@]21C`, the growth with T-47D breast (10 µM) was 45% (inactive); in the test with T-47D breast (100 µM) it was -16.5% (active); with BT-549 breast (10 µM), 77.8% (inactive); in the test on BT-549 breast (100 µM) it was -33.1% (active); with MDA-MB-435 melanoma (10 µM), 94.7% (inactive); with MDA-MB-435 melanoma (100 µM), -35.6% (active). The growth in the test on SW-620 colon (10 µM) was 84.7% (inactive); in the test on SW-620 colon (100 µM), 4.2% (active); in the test on MCF7 breast (10 µM), 82.2% (inactive); in the test with MCF7 breast (100 µM), -4.09% (active); with HCT-116 colon (10 µM) it was 78.4% (inactive); in the test on HCT-116 colon (100 µM), -78.5% (active). In addition, the growth in the test with HCC-2998 colon (10 µM) is 94.4% (inactive); with HCC-2998 colon (100 µM), -22.7% (active); in the test with KM12 colon (10 µM), 86.3% (inactive); in the test on KM12 colon (100 µM), -42.3% (active).
Regarding `CC1=C[C@H]2c3c(c(O)c(O)c4oc5cc(O)cc(O)c5c(=O)c34)[C@H](c3cc(O)c(O)c4oc5cc(O)cc(O)c5c(=O)c34)[C@H]2C(C)(C)C1`, the growth with T-47D breast (10 µM unless noted) was -1.57% (active); with BT-549 breast (10 µM unless noted), 7.04% (active) and -11.3% (active); with MDA-MB-435 melanoma (10 µM unless noted), -69.8% (active) and -76.7% (active); in the test with SW-620 colon (10 µM unless noted) it was -37.8% (active) and -80.9% (active); in the test on MCF7 breast (10 µM unless noted), -19.7% (active) and -76.5% (active); with HCT-116 colon (10 µM unless noted), -61.9% (active) and -52.5% (active). Besides, the growth in the test with HCC-2998 colon (10 µM unless noted) was 14.3% (inactive) and -61% (active); in the test on KM12 colon (10 µM unless noted), -27% (active) and -71.5% (active).
With `Cc1c(Cl)cccc1NCN1C(=O)c2ccccc2C1=O`, the growth with T-47D breast (10 µM unless noted) was 94.4% (inactive); in the test with BT-549 breast (10 µM unless noted), 106% (inactive); with MDA-MB-435 melanoma (10 µM unless noted), 104% (inactive); in the test on SW-620 colon (10 µM unless noted) it was 110% (inactive); in the test on MCF7 breast (10 µM unless noted), 97.6% (inactive); in the test on HCT-116 colon (10 µM unless noted), 116% (inactive). Further, the growth in the test with HCC-2998 colon (10 µM unless noted) was 111% (inactive); in the test on KM12 colon (10 µM unless noted) it was 103% (inactive).
`Nc1ccc(N=Nc2ccc(S(=O)(=O)O)cc2)cc1S(=O)(=O)O`: the growth is 97.9% (inactive) and 98.3% (inactive) in the test on T-47D breast (10 µM unless noted); 120% (inactive) and 148% (inactive) in the test with BT-549 breast (10 µM unless noted); 108% (inactive) and 101% (inactive) in the test with MDA-MB-435 melanoma (10 µM unless noted); 115% (inactive) and 97.8% (inactive) with SW-620 colon (10 µM unless noted); 104% (inactive) and 92.8% (inactive) in the test with MCF7 breast (10 µM unless noted); 90.2% (inactive) and 114% (inactive) with HCT-116 colon (10 µM unless noted). The growth in the test with HCC-2998 colon (10 µM unless noted) was 105% (inactive) and 94.5% (inactive); with KM12 colon (10 µM unless noted), 96.1% (inactive) and 105% (inactive).
